Measured values taken from PubChem BioAssay.
Values without a mark were called inactive. For part of these data: Entries with a potency or affinity are not part of this list. The source made the active and inactive calls. Unless noted, how the calls were made is not given here.

Tests used:
[1] = antimalarial activity against Dd2 strain (AID 2302;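 active means growth inhibition above 50% at the single 2 µM test dose, taken to imply half-maximal potency below 2 µM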;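 further: 0% = DMSO untreated growth and 100% = chloroquine plus artemisinin killed control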); conditions: P. falciparum Dd2 in RBCs, LDH growth readout, 72 h; at 2 µM; active compounds read high
[2] = human hepatoma cell viability loss – ATP luminescence, cytotoxicity control for P. falciparum antimalarial project, primary screen (AID 2303;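 active means inhibition above 50%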;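 further: 0% = DMSO wells and 100% = digitonin-killed cells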); conditions: HepG2 viability, 24-48 h, at 10 µM, active compounds read high
[3] = biological target: L-lactate dehydrogenase (Plasmodium falciparum (isolate CDC / Honduras)) (UniProt Q27743); assay: PfLDH activity inhibition – cell lysate, 3D7 strain, counter-screen for P. falciparum growth inhibition project (AID 2304);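 further: 0% = vehicle and 100% = reference inhibitor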; conditions: P. falciparum 3D7 crude extract, LDH APAD/NBT absorbance; at 2 µM; active compounds read high
Chain of L-lactate dehydrogenase (Plasmodium falciparum (isolate CDC / Honduras)) (Q27743 whole entry, looked up): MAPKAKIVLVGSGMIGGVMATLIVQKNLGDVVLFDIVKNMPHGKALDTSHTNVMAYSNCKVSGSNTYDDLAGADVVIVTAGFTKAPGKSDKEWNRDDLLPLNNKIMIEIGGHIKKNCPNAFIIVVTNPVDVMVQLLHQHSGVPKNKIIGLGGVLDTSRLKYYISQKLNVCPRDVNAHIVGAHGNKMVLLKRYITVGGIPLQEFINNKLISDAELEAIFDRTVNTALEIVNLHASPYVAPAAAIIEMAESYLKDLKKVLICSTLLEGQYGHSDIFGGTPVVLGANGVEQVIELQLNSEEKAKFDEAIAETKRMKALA

[4] = inhibition of 3D7 malaria parasite growth – strain 3D7 (AID 2306);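 further: 0% = DMSO wells and 100% = chloroquine plus artemisinin control wells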; conditions: P. falciparum 3D7 erythrocytic growth, LDH absorbance, 72 h; at 2 µM; active compounds read high
[5] = biological target: Calcium-dependent protein kinase 1 (Plasmodium falciparum (isolate 3D7)) (UniProt P62344); assay: PfCDPK1 kinase inhibitors, biochemical, TCAMS library (AID 1159585; cut-off not given, nearly all actives have IC50 up to about 0.98 µM;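 further: inhibitors leave more ATP so luminescence rises with inhibition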); conditions: recombinant PfCDPK1, Kinase-Glo ATP depletion luminescence
Chain of Calcium-dependent protein kinase 1 (Plasmodium falciparum (isolate 3D7)) (P62344 whole entry, looked up): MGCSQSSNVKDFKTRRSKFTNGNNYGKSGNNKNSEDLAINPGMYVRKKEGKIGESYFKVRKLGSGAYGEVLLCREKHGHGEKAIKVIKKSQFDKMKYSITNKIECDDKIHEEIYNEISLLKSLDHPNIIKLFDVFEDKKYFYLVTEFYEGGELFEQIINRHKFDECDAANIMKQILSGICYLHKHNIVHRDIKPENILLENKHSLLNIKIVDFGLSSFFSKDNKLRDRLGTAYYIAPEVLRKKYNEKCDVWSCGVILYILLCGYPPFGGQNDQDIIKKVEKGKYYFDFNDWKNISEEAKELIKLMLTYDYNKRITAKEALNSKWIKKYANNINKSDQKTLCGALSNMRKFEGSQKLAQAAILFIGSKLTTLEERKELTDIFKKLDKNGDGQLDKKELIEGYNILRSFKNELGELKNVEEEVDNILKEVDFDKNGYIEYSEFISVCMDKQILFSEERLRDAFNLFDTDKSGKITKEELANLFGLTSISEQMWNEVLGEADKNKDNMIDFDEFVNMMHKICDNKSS

[6] = biological target: Plasmodium falciparum protein kinase 6 (PK6, PF3D7_1337100) (UniProt Q8IDW1); assay: PfPK6 kinase inhibitors, biochemical, TCAMS library (AID 1159586); conditions: recombinant PfPK6, Kinase-Glo ATP depletion luminescence
Chain of Plasmodium falciparum protein kinase 6 (PK6, PF3D7_1337100) (Q8IDW1 1-305): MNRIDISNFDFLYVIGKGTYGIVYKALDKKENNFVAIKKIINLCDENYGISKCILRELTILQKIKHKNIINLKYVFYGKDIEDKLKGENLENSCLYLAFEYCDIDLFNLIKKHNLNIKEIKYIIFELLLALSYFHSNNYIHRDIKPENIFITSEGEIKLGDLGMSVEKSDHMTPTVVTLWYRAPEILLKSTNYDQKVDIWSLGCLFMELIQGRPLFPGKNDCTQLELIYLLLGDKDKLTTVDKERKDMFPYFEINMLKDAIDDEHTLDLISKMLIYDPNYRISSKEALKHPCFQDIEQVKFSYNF

[7] = biological target: Protein kinase 7 (PK7), Plasmodium falciparum 3D7 (PF3D7_0213400) (UniProt Q7YTF7); assay: inhibition of Plasmodium PK7 catalytic activity – biochemical, TCAMS antimalarial set, Kinase-Glo luminescence (AID 1159587); conditions: recombinant PfPK7, Kinase-Glo ATP depletion luminescence
Chain of Protein kinase 7 (PK7), Plasmodium falciparum 3D7 (PF3D7_0213400) (Q7YTF7 1-343): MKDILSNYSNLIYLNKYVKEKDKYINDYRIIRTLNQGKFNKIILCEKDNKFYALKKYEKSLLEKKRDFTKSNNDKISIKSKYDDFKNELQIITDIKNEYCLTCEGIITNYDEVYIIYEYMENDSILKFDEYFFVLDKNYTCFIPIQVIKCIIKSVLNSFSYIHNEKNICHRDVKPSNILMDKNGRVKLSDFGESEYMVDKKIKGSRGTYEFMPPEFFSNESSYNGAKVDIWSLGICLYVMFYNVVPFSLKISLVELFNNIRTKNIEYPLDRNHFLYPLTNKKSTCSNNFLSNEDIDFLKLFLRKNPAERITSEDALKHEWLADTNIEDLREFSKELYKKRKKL

[8] = biological target: Calcium-dependent protein kinase 4 (Plasmodium falciparum (isolate 3D7)) (UniProt Q8IBS5); assay: PfCDPK4 kinase inhibitors, biochemical, TCAMS library (AID 1159588; cut-off not given, nearly all actives have IC50 up to about 0.91 µM); conditions: recombinant PfCDPK4, Kinase-Glo ATP depletion luminescence
Chain of Calcium-dependent protein kinase 4 (Plasmodium falciparum (isolate 3D7)) (Q8IBS5 whole entry, looked up): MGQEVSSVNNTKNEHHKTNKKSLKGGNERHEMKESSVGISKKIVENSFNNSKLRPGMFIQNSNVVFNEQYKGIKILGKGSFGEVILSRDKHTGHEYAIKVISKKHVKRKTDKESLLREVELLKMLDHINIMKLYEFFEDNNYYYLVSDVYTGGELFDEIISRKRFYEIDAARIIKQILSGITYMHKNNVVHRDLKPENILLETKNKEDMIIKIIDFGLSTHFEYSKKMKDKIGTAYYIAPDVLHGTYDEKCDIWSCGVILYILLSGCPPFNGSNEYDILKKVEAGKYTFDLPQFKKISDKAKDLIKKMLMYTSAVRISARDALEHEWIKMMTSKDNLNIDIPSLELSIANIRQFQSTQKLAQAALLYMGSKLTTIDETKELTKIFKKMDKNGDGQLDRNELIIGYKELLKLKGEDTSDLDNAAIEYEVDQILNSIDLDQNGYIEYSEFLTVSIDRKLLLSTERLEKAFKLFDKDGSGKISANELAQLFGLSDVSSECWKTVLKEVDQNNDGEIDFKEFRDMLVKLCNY

| SMILES | growth inhibition [1] | inhibition [2] | inhibition [3] [%] | growth inhibition [4] | outcome [5] | outcome [6] | outcome [7] | outcome [8] |
| --- | --- | --- | --- | --- | --- | --- | --- | --- |
| FC(F)(F)COc1ccc2ccccc2c1CNCCCCCCNCc1c(OCC(F)(F)F)ccc2ccccc12 | 95% (active) | 99% (active) | 2 | 101% (active) | inactive | inactive | inactive | inactive |
| COCCNC(=O)C(CNC(=O)c1ccc2c(c1)OCO2)NC(=O)c1ccc(-c2ccccc2)cc1 (configuration not stated) | 3% | 14% | 1 | 90% (active) | inactive | inactive | inactive | inactive |
| CC(C)c1ccc(NC(=O)c2ccc(C(=O)NCC3CCN(CC4CCCCC4)CC3)cc2)cc1 | 18% | 26% | -3 | 92% (active) | inactive | inactive | inactive | inactive |
| CC1(C)N=C(N)N=C(N)N1OCc1cc(Cl)c(Cl)cc1CON1C(N)=NC(N)=NC1(C)C | 100% (active) | 36% | 4 | 98% (active) | inactive | inactive | inactive | inactive |
| CSc1nc2nc(C)c(Cc3cccc(F)c3)c(C)n2n1 | 45% | 3% | 0 | 87% (active) | inactive | inactive | inactive | inactive |
| Cc1cccc(-n2c(=O)c3c4c(sc3n3c(SCCC(C)C)nnc23)CCCC4)c1 | 8% | -2% | -4 | 90% (active) | inactive | inactive | inactive | inactive |
| CN1CCC(C(=O)Nc2cccc(-c3ccc(-c4nc5ccccc5[nH]4)cc3)c2)CC1 | 15% | 7% | 5 | 82% (active) | inactive | inactive | inactive | inactive |
| CS(=O)(=O)c1ccc2c(c1)CCN(CCC1CCC(NC(=O)C(=Cc3ccc(Cl)cc3Cl)c3ccc(-c4ccccc4)cc3)CC1)CC2 (configuration not stated) | 16% | 33% | -1 | 81% (active) | inactive | inactive | inactive | inactive |
| O=C1CCCN1CCCNCc1cccc(-c2cccc(-c3nc4ccc(F)cc4[nH]3)c2)c1 | 69% (active) | 6% | -3 | 100% (active) | inactive | inactive | inactive | inactive |
| CN1CCC(C(=O)Nc2cccc(-c3cccc(-c4nc5ccc(F)cc5[nH]4)c3)c2)CC1 | 27% | 32% | 0 | 101% (active) | inactive | inactive | inactive | inactive |
| CN1CCN(CC(=O)Nc2ccc(-c3csc(-c4nc5ccccc5[nH]4)c3)cc2)CC1 | 46% | 6% | -4 | 99% (active) | inactive | inactive | inactive | inactive |
| O=C(Nc1cccc(CN2CCCN(Cc3ncc[nH]3)CC2)c1)c1cc2ccccc2s1 | 35% | 22% | -2 | 99% (active) | inactive | inactive | inactive | inactive |
| COc1ccc2nccc([C@@H](O)CN3CCC(NC(=O)/C=C/c4cccc(NC(C)=O)c4)CC3)c2c1 | 60% (active) | 5% | 0 | 90% (active) | inactive | inactive | inactive | inactive |
| O=C(Cc1ccccc1)NC1CCN(c2ccnc3cc(Cl)ccc23)C1 (configuration not stated) | 78% (active) | 6% | -6 | 101% (active) | inactive | inactive | inactive | inactive |
| CC(C)CCN1CCCN(Cc2cccc(NC(=O)c3cc4ccccc4s3)c2)CC1 | 8% | 34% | 1 | 96% (active) | inactive | inactive | inactive | inactive |
| COc1ccc(-c2cccc(NC(=O)c3cccc(C#N)c3)c2)cc1CN1CCNCC1 | 15% | 27% | 0 | 101% (active) | inactive | inactive | inactive | inactive |
| COc1cccc(-c2nc3c(N4CCN(c5ccncc5)CC4)cccc3n2CC2CCCCCN2)n1 (configuration not stated) | 31% | 12% | 3 | 91% (active) | inactive | inactive | inactive | inactive |
| CCOCCCn1c(=N)c(C(=O)NCc2ccc(F)cc2)cc2c(=O)n3cccc(C)c3nc21 | 40% | 21% | 5 | 101% (active) | inactive | inactive | inactive | inactive |
| CCC(CO)NCC(O)Cn1c2ccc(Cl)cc2c2cc(Cl)ccc21 (configuration not stated) | 88% (active) | 11% | -2 | 96% (active) | inactive | inactive | inactive | inactive |
| COc1ccccc1CCNc1nc(C)cc(N[C@@H](CC(C)C)C(=O)NCc2cccs2)n1 | 31% | 20% | 0 | 96% (active) | inactive | inactive | inactive | inactive |

| SMILES | growth inhibition [1] | inhibition [2] | inhibition [3] [%] | growth inhibition [4] | outcome [5] | outcome [6] | outcome [7] | outcome [8] |
| --- | --- | --- | --- | --- | --- | --- | --- | --- |
| COc1cccc(CN(C(=O)Nc2ccccc2F)[C@H]2C[C@H]3C(=O)Nc4cc(F)ccc4C(=O)N3C2)c1 | 75% (active) | -7% | 3 | 93% (active) | inactive | inactive | inactive | inactive |
| COc1ccc(S(=O)(=O)Nc2ccc(C(=O)NCc3ccc(C(F)(F)F)cc3)cc2)cc1N1CCN(CC2CC2)CC1 | 1% | 34% | 2 | 95% (active) | inactive | inactive | inactive | inactive |
| CN(C)CCOc1ccc(-c2cc(-c3ccncc3)c(-c3ccc(Cl)c(O)c3)[nH]2)cc1 | 100% (active) | 25% | -2 | 98% (active) | inactive | inactive | inactive | inactive |
| Oc1cc(Nc2ccnc3cc(-c4ccc(CN5CCCCC5)o4)c(Cl)cc23)c(Cl)cc1F | 64% (active) | -10% | -5 | 102% (active) | inactive | inactive | inactive | inactive |
| NS(=O)(=O)c1cccc(Br)c1 | -5% | 0% | 0 | 98% (active) | inactive | inactive | inactive | inactive |
| Cc1ccc(Nc2nc(NN=Cc3cccc([N+](=O)[O-])c3)nc(Nc3ccccc3)n2)c(C)c1 | 97% (active) | 9% | 4 | 91% (active) | inactive | inactive | inactive | inactive |
| CCCCCN1CCCC(NS(=O)(=O)c2cccc(C(=O)Nc3cccc(C(F)(F)F)c3)c2)C1 (configuration not stated) | 5% | 22% | -2 | 86% (active) | inactive | inactive | inactive | inactive |
| Cc1cc(-c2cnc(N)c(-c3ccc(N4CCN(C)CC4)nc3)c2)cc(C)c1O | 33% | -12% | 7 | 91% (active) | inactive | inactive | inactive | inactive |
| C=C[C@H]1CN(CCCCCCC)CC[C@H]1C[C@@H](Cc1ccnc2ccc(OC)cc12)OC(=O)[C@](OC)(c1ccccc1)C(F)(F)F | 96% (active) | 12% | 7 | 96% (active) | inactive | inactive | inactive | inactive |
| COc1cc(NC(=O)N2CCc3ccc(OCCC4CCCN4C)cc32)cc(C(F)(F)F)c1 (configuration not stated) | 42% | 5% | 3 | 101% (active) | inactive | inactive | inactive | inactive |
| O=C(Cc1cccc(O)c1)NCC(Cc1ccc(O)cc1)c1ccccc1 (configuration not stated) | 97% (active) | -1% | 3 | 91% (active) | inactive | inactive | inactive | inactive |
| CCCCCCNC(=O)C1Cc2c([nH]c3ccc(C)cc23)C2(CCN(CCc3ccccc3)CC2)N1 (configuration not stated) | 24% | 31% | 4 | 85% (active) | inactive | inactive | inactive | inactive |
| CCn1cnc2c(Nc3cccc([N+](=O)[O-])c3)nc(N3CCC(N4CCCCC4)CC3)nc21 | 35% | 31% | 3 | 98% (active) | inactive | inactive | inactive | inactive |
| FC(F)(F)c1ccc2nc(-c3ccc(-c4cccc(CN5CCN(c6ccncc6)CC5)c4)cc3)[nH]c2c1 | 99% (active) | 82% (active) | 2 | 101% (active) | inactive | inactive | inactive | inactive |
| COc1ccc(C(=O)Nc2nonc2-c2ccc(OC)c(OC)c2)cc1Cl | 97% (active) | 6% | 0 | 97% (active) | inactive | inactive | inactive | inactive |
| COc1cccc(CN2CCCN(Cc3cccc(NC(=O)c4ccc(Cl)c(Cl)c4)c3)CC2)c1 | 11% | 26% | 0 | 89% (active) | inactive | inactive | inactive | inactive |
| O=C(Nc1cccc(CN2CCN(C(=O)c3cccc(F)c3)CC2)c1)c1ccco1 | 55% (active) | 7% | 4 | 88% (active) | inactive | inactive | inactive | inactive |
| O=C1Nc2cccc3c2C1(CCCN1CCC(c2c[nH]c4cc(C(F)(F)F)ccc24)CC1)CCC3 (configuration not stated) | 37% | 91% (active) | -2 | 89% (active) | inactive | inactive | inactive | inactive |
| CC(O)CNc1nc2ccccc2n1CC(=O)Nc1cccc(C(=O)Nc2cccc(C(F)(F)F)c2)c1 (configuration not stated) | 95% (active) | 2% | 0 | 99% (active) | inactive | inactive | inactive | inactive |
